Measured values as given in PubChem BioAssay (NCATS).
Results filed as inconclusive are left out. The source made the active and inactive calls. Calls come from the whole dose curve; as a rule, active = well fitted cell-killing curve with a large enough effect; inconclusive = small, poorly fitted or top-dose-only effect, or effect the other way; inactive = flat fitted curve, though single readings scatter.

What was measured:
Assay in all cases: Primary qHTS to identify gynecologic anti-cancer compounds using libraries of approved drugs and bioactive compounds (AID 1345084); note: nearly all actives have a fitted effect of over 55% in size
Conditions in all cases: Gynecologic cancer cell panel viability, ATPlite luminescence, 48 h; series mostly up to 57.5 µM
[1] = tested on: C33A
Procedure, shortened: (§1)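 Five-concentration response, 48 h; readout is ATP-driven luciferase luminescence.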

[2] = tested on: CAOV3
Procedure, shortened: as §1

[3] = tested on: CASKI
Procedure, shortened: as §1
% is set by controls: 0 for no effect and ±100 for the full control effect.

O=C(/C=C/c1ccc(O)cc1)OCC1=CC2OC(=O)C3=CO[C@@H](O[C@@H]4O[C@H](CO)[C@@H](O)[C@H](O)[C@H]4O)[C@H]1[C@@H]32 (stereo partly specified)
inactive: Potency [1] | Potency [2] | Potency [3]

CC1=C2[C@@H]([C@H](C)CC[C@H]2/C=C(\C)C(=O)O)[C@H](O)C1
inactive: Potency [1] | Potency [2] | Potency [3]

CC1CCC2(C)C(CC(O)C(O)C23CO3)C1(C)CCC1=CC(=O)OC1O (stereo unspecified)
inactive: Potency [1] | Potency [2] | Potency [3]

CC1CC(O)C2(C)C(C(=O)O)=CCCC2C1(C)CCc1ccoc1 (stereo unspecified)
inactive: Potency [1] | Potency [2] | Potency [3]

CCC[C@@H]1C[C@@H](C(=O)N[C@H](C(C)Cl)[C@H]2O[C@H](SC)[C@H](O)[C@@H](O)[C@H]2O)N(C)C1 (stereo partly specified)
inactive: Potency [1] | Potency [2] | Potency [3]

O=c1c2ccccc2nc2n1CCC2O (stereo unspecified)
inactive: Potency [1] | Potency [2] | Potency [3]

NCCCC[C@H](NC(=O)[C@@H]1Cc2ccccc2CN1C(=O)CCC(=O)c1ccccc1)C(=O)NCC(c1ccccc1)c1ccccc1
inactive: Potency [1] | Potency [2] | Potency [3]

COc1cccc2c1CCC[C@H]2CN(C)CCc1ccc2ccoc2c1
inactive: Potency [1] | Potency [2] | Potency [3]

CCOc1ccc(-c2ccc(Cn3c(CC(C)(C)C(=O)O)c(SC(C)(C)C)c4cc(OCc5ccc(C)cn5)ccc43)cc2)cn1
inactive: Potency [1] | Potency [2] | Potency [3]

COc1c(OC2OC(CO)C(O)C(O)C2O)ccc(O)c1C(=O)OCc1ccccc1O[C@@H]1O[C@H](CO)[C@@H](O)[C@H](O)[C@H]1O (stereo partly specified)
inactive: Potency [1] | Potency [2] | Potency [3]

O=C(/C=C/c1ccc(O)cc1)O[C@H]1[C@@H]2C=CO[C@@H](O[C@@H]3O[C@H](CO)[C@@H](O)[C@H](O)[C@H]3O)[C@@H]2[C@@]2(CO)O[C@@H]12
inactive: Potency [1] | Potency [2] | Potency [3]

CC1CCC2C(C(=O)O)=CC3C(O)C(C)(C)CC123 (stereo unspecified)
inactive: Potency [1] | Potency [2] | Potency [3]

CCNC(=O)[C@H]1O[C@H](n2cnc3c(NCC(c4ccccc4)c4ccccc4)nc(C(=O)NCCNC(=O)NC4CCN(c5ccccn5)CC4)nc32)[C@H](O)[C@@H]1O
inactive: Potency [1] | Potency [2] | Potency [3]

CCOC(=O)[C@H]1O[C@@H]1C(=O)N[C@@H](CC(C)C)C(=O)NCCC(C)C
inactive: Potency [1] | Potency [2] | Potency [3]

C[C@@H]1CC[C@]2(C)C3(C)CC[C@@]2(OC3=O)[C@@]12C[C@H](c1ccoc1)OC2=O
inactive: Potency [1] | Potency [2] | Potency [3]

CC1(C)CC[C@]2(C(=O)O[C@@H]3O[C@H](CO)[C@@H](O)[C@H](O)[C@H]3O)CC[C@]3(C)C(=CCC4[C@@]5(C)C[C@@H](O)[C@H](O)[C@@](C)(CO)C5CC[C@]43C)C2C1 (stereo partly specified)
inactive: Potency [1] | Potency [2] | Potency [3]

CC(O)(CC(=O)O)CC(=O)O[C@@H]1[C@@H](O)[C@H](OCCc2ccccc2)O[C@H](CO)[C@H]1O (stereo partly specified)
inactive: Potency [1] | Potency [2] | Potency [3]

C=C1CC23CCC4[C@@](C)(CCC[C@@]4(C)C(=O)O)C2CCC1C3 (stereo partly specified)
inactive: Potency [1] | Potency [2] | Potency [3]

C/C(=C\CO)CC/C=C(\C)C(=O)O[C@H]1[C@H](OC2OC=C(C(=O)O)C3CCC(C)(O)C23)O[C@H](CO)[C@@H](O)[C@@H]1O (stereo partly specified)
inactive: Potency [1] | Potency [2] | Potency [3]

CC1(C)CC2C(C1)C1(C)CCC13OC3(CO)C2O (stereo unspecified)
inactive: Potency [1] | Potency [2] | Potency [3]

CNC(=O)COC(=O)NCCC1CCN(c2cccc(C)n2)CC1
inactive: Potency [1] | Potency [2] | Potency [3]

O=C(CCO[C@@H]1O[C@H](CO)[C@@H](O)[C@H](O)[C@H]1O)c1ccc(O)cc1
inactive: Potency [1] | Potency [2] | Potency [3]

CC(=O)O[C@@H]1[C@H]2[C@@H](OC(=O)c3ccccc3)[C@@H](C)C[C@]2(O)[C@H](OC(C)=O)[C@@]2(C)[C@@H]3CC(C)(C)C(=O)[C@]3(OC(C)=O)C[C@@]12C
inactive: Potency [1] | Potency [2] | Potency [3]

CC1CCC2(NC1)OC1C(=O)C3C4CCC5CC(O[C@@H]6O[C@H](CO)[C@@H](O)[C@H](O)[C@H]6O[C@@H]6O[C@@H](C)[C@H](O)[C@@H](O)[C@H]6O)CCC5(C)C4CCC3(C)C1C2C (stereo partly specified)
inactive: Potency [1] | Potency [2] | Potency [3]

C[C@@H]1CC[C@]2(C(=O)O)CC[C@]3(C)C(=CCC4[C@]5(C)C(CC[C@]43C)C(C)(C)[C@@H](O)[C@H](O)[C@@H]5O)C2[C@]1(C)O (stereo partly specified)
inactive: Potency [1] | Potency [2] | Potency [3]

C[C@H](NCc1ccc(OCc2ccccc2F)cc1)C(N)=O
inactive: Potency [1] | Potency [2] | Potency [3]

C=C1C2(CCC(=O)OC2(C)C)CC(OC(=O)/C(C)=C/C)C2(C)C13OC14C(=O)OC(C)(C(=O)C12C(=O)OC4C)C3OC(C)=O (stereo unspecified)
inactive: Potency [1] | Potency [2] | Potency [3]

CC12CCC3c4ccc(O)cc4CCC3C1CCC2OC1OC(C(=O)O)C(O)C(O)C1O (stereo unspecified)
inactive: Potency [1] | Potency [2] | Potency [3]

CC1=CC(=O)C2C(C)(C)CC(O)CC2(C)C1CO (stereo unspecified)
inactive: Potency [1] | Potency [2] | Potency [3]

CC(=O)O[C@H]1C[C@@H]2[C@]3(CC[C@]4(C)[C@@H](C5(C)CCC(C(C)(C)O)O5)[C@@H](O)C[C@@]24C)C[C@@]32CC[C@H](O[C@@H]3OC[C@@H](O)[C@H](O)[C@H]3O)C(C)(C)[C@H]12 (stereo partly specified)
inactive: Potency [1] | Potency [2] | Potency [3]

CNc1nc(Nc2cnn([C@H]3CCN(C4COC4)C[C@@H]3F)c2Cl)ncc1C(F)(F)F
inactive: Potency [1] | Potency [2] | Potency [3]

CCN[C@@H]1C[C@H](N)[C@@H](O[C@H]2OC(CN)=CC[C@H]2N)[C@H](O)[C@H]1O[C@H]1OC[C@](C)(O)[C@H](NC)[C@H]1O
inactive: Potency [1] | Potency [2] | Potency [3]

C/C(=C/CO)CC[C@@H]1[C@@]2(C)CCC[C@](C)(C(=O)O)C2CC[C@@]1(C)O (stereo partly specified)
inactive: Potency [1] | Potency [2] | Potency [3]

COC(=O)C1=CO[C@@H](O[C@@H]2O[C@H](CO)[C@@H](O)[C@H](O)[C@H]2O)[C@@H]2[C@@](C)(O)[C@@H](O)C[C@]12O
inactive: Potency [1] | Potency [2] | Potency [3]

CC(C)c1cc2c(c(O)c1O[C@@H]1O[C@H](CO)[C@@H](O)[C@H](O)[C@H]1O)CC1(O)CCC(O)C(C)(C)C1CC2 (stereo partly specified)
inactive: Potency [1] | Potency [2] | Potency [3]

C=C1CC2C3(C)C(OC(C)=O)CC(=O)OC(C)(C)C3C(O)C(OC(C)=O)C2(C)C2C(=O)OC(C)C(=O)C12C (stereo unspecified)
inactive: Potency [1] | Potency [2] | Potency [3]

COc1cc([C@H]2OC[C@]3(OC(C)=O)[C@@H](c4ccc(O[C@@H]5O[C@H](CO)[C@@H](O)[C@H](O)[C@H]5O)c(OC)c4)OC[C@H]23)ccc1O
inactive: Potency [1] | Potency [2] | Potency [3]

C=C1[C@@H]2[C@H]3OC(=O)C(=C)[C@@H]3CC[C@@](C)(O)[C@@H]2C[C@@H]1O[C@@H]1O[C@H](CO)[C@@H](O)[C@H](O)[C@H]1O
inactive: Potency [1] | Potency [2] | Potency [3]

NC(Cc1c[nH]c2ccccc12)C(=O)NC(CCC(=O)O)C(=O)O (stereo unspecified)
inactive: Potency [1] | Potency [2] | Potency [3]

COc1ccc(/C=C/C(=O)O[C@@H]2[C@@H](OC(C)=O)[C@@H](OC(C)=O)[C@H](O[C@H]3[C@@H]4C=CO[C@@H](O[C@@H]5O[C@H](CO)[C@@H](O)[C@H](O)[C@H]5O)[C@@H]4[C@@]4(CO)O[C@@H]34)O[C@H]2C)cc1O
inactive: Potency [1] | Potency [2] | Potency [3]

OCC1=CC[C@@H]2C=CO[C@@H](O[C@@H]3O[C@H](CO)[C@@H](O)[C@H](O)[C@H]3O)[C@H]12
inactive: Potency [1] | Potency [2] | Potency [3]

CCOc1c2c(c(OCC)c3ccccc13)C(=O)N(c1ccc(CC(=O)NS(=O)(=O)c3ccccc3)cc1)C2
inactive: Potency [1] | Potency [2] | Potency [3]

CC1=C(C)C(=O)OC(C(C)C2C(O)CC3C4C5OC5C5(O)CC(OC6OC(CO)C(O)C(O)C6O)CC(O)C5(C)C4CCC32C)C1 (stereo unspecified)
inactive: Potency [1] | Potency [2] | Potency [3]

COC(=O)C[C@@H]1C(C(=O)O)=CO[C@@H](O[C@@H]2O[C@H](CO)[C@@H](O)[C@H](O)[C@H]2O)/C1=C\COC(=O)/C=C\c1ccccc1
inactive: Potency [1] | Potency [2] | Potency [3]

COC(=O)C1C(CC(C)=O)C=CC(O)C12Oc1cc(C)cc(O)c1C2=O (stereo unspecified)
inactive: Potency [1] | Potency [2] | Potency [3]

COc1cc(C)c(C(=O)O[C@H]2[C@@H](O)[C@H](n3ccc(=O)[nH]c3=O)O[C@@H]2CO)c(OC)c1
inactive: Potency [1] | Potency [2] | Potency [3]

C=CC(C)(O)CO[C@@H]1O[C@H](CO)[C@@H](O)[C@H](O)[C@H]1O (stereo partly specified)
inactive: Potency [1] | Potency [2] | Potency [3]

CC1(C)CC[C@]2(C(=O)O)CC[C@]3(C)C(=CCC4[C@@]5(C)CC[C@H](O[C@@H]6O[C@H](C(=O)O)[C@@H](O)[C@H](O)[C@H]6O)C(C)(CO)C5CC[C@]43C)C2C1 (stereo partly specified)
inactive: Potency [1] | Potency [2] | Potency [3]

CC1(CO)CC[C@]2(C(=O)O[C@@H]3O[C@H](CO)[C@@H](O)[C@H](O)[C@H]3O)CC[C@]3(C)C(=CCC4[C@@]5(C)C[C@H](O)[C@H](O[C@@H]6OC[C@@H](O)[C@H](O)[C@H]6O)[C@@](C)(CO)C5CC[C@]43C)C2C1 (stereo partly specified)
inactive: activity change, negative = cytotoxicity [1] 5.37% [at 11.6 µM] | activity change, negative = cytotoxicity [2] -5.98% [at 11.6 µM] | activity change, negative = cytotoxicity [3] 3.16% [at 11.6 µM]

COC1CC(=O)C23C(=O)NC(CC(C)C)C2C(C)C(C)=CC3/C=C(\C)CCC1O (stereo unspecified)
inactive: Potency [1] | Potency [2] | Potency [3]

COc1cc(/C=C/C(=O)O[C@H]2[C@H](OC(=O)/C=C/c3cc(OC)c(O)c(OC)c3)O[C@H](CO[C@@H]3O[C@H](CO)[C@@H](O)[C@H](O)[C@H]3O)[C@@H](O)[C@@H]2O)ccc1O
inactive: Potency [1] | Potency [2] | Potency [3]

CC1=C2C(=O)C=C(CO)[C@@H]2[C@H]2OC(=O)[C@H](C)[C@@H]2[C@@H](O)C1
inactive: Potency [1] | Potency [2] | Potency [3]
